Data taken from PubChem BioAssay AID588436 (Broad Institute, 2011).
Hit rate of the full screen: of about 350,000 compounds, about 550 (0.16%) were called active. Rule as the data show it: active = activation mostly above about 9.7% (no sharp cut-off); inconclusive = no clear call, values can overlap the other calls; inactive = mostly below about 3.7%. The list comes from a sample in which actives are over-represented; it also holds similar structures and randomly drawn compounds.

assay: induces V. cholerae light production without autoinducers, primary screen, BH1578 luxS cqsA deficient, single point (AID 588436); details: V. cholerae BH1578 lux reporter, luminescence, 6 h, at 18.7 µM; hits give high values

**Q.** Which activation does the source give for `CC(=O)OCCN(CCCn1c(-c2ccncc2)nc2ccccc21)c1nc(-c2ccc(C)cc2)cs1` here?
**A.** -0.447% (inactive)

**Q.** For `CC(CN1CCCCC1)c1ccccc1` (stereo not drawn), which activation is on record?
**A.** inactive

**Q.** For `COc1ccc(C(C#N)N2N=C(C)CC2(C)C)cc1` (stereo not drawn), which activation is on record?
**A.** inactive

**Q.** For `CC(=O)OCC(COC(C)=O)OC(C)=O`, which activation is on record?
**A.** -1.4% (inactive)

**Q.** With `COc1ccc(-c2cc(C)nc3nc(N)nn23)cc1` as the molecule, how does the activation read?
**A.** -1.41% (inactive)

**Q.** With `COC(=O)C1=C(C)N(c2ccc(C)cc2)/C(=C/c2ccc(O)cc2)C1=O` as the molecule, how does the activation read?
**A.** -0.588% (inactive)

**Q.** With `O=C(CN1CCCCCC1)Nc1ccc(Br)cc1[N+](=O)[O-]` as the molecule, how does the activation read?
**A.** 45.8% (active)

**Q.** For `COc1cccc(CN(C)C(=O)CC23CC4CC(CC(C4)C2)C3)c1OC`, which activation is on record?
**A.** inactive

**Q.** Which activation does the source give for `Cc1cccc(-c2oc3ccc(-c4ccc5c(c4)OCO5)cc3c2C#Cc2cncn2C)c1` here?
**A.** -1.22% (inactive)

**Q.** With `CC(=O)c1ccc(Cc2ncc(C(F)(F)F)cc2Cl)s1` as the molecule, how does the activation read?
**A.** inactive

**Q.** For `Cc1onc(-c2ccccc2)c1C(=O)N1CCN(S(=O)(=O)c2ccccc2C(F)(F)F)CC1`, which activation is on record?
**A.** -0.206% (inactive)

**Q.** With `Cc1ccc(CNC(=O)C2CCCN2S(=O)(=O)c2ccc3c(c2)C(C)(C)C(=O)N3C)cc1` (stereo not drawn) as the molecule, how does the activation read?
**A.** -0.135% (inactive)

**Q.** Which activation does the source give for `CCOC(=O)C1(CCOC)CCN(Cc2ccc(C(=O)OC)cc2)CC1` here?
**A.** 0.0345% (inactive)

**Q.** With `O=C(O)CCCCCCCCc1cn(CN2C(=O)c3ccccc3C2=O)nn1` as the molecule, how does the activation read?
**A.** -0.601% (inactive)

**Q.** With `COc1cc(N/C=C2\CC(=O)NC(C)=C2C#N)cc(OC)c1OC` as the molecule, how does the activation read?
**A.** -0.38% (inactive)

**Q.** With `CCOC(=O)C1(CCOc2ccccc2)CCN(Cc2cc(OC)cc(OC)c2)CC1` as the molecule, how does the activation read?
**A.** 21.2% (active)

**Q.** Which activation does the source give for `N#Cc1c(C(F)(F)F)cc(-c2ccccc2)nc1SCC(=O)N1CCOCC1` here?
**A.** -0.279% (inactive)

**Q.** Which activation does the source give for `CC(=O)N1CCN(C(=O)C2(NC(=O)Nc3ccc(C)cc3)CCCCC2)CC1` here?
**A.** -0.583% (inactive)

**Q.** With `COc1ccc(S(=O)(=O)N2CCSCC2)cc1` as the molecule, how does the activation read?
**A.** inactive

**Q.** For `CC(=O)Nc1ccc(Oc2ccc3c(c2)C(=O)NC3=O)cc1`, which activation is on record?
**A.** 0.165% (inactive)

**Q.** With `CN(C)c1ccc(CSc2ccccc2)cc1` as the molecule, how does the activation read?
**A.** inactive

**Q.** Which activation does the source give for `COC(CNC(=O)Cn1ncc2ccsc2c1=O)OC` here?
**A.** inactive

**Q.** Which activation does the source give for `COc1ccc(N(CC(=O)NC2CCCCC2)C(=O)CNC(=O)c2ccco2)c(OC)c1` here?
**A.** 16.7% (active)

**Q.** For `CCc1nc2c(OCCOc3ccccc3)cccn2c1N(C=O)Cc1ccc(OC)cc1`, which activation is on record?
**A.** 4.55% (inactive)

**Q.** With `O=C(Cc1ccc2c(c1)CCCC2)Nc1ccccc1Cl` as the molecule, how does the activation read?
**A.** 159% (active)

**Q.** Which activation does the source give for `COC(=O)C1=C(C)NC(=O)NC1/C=C/c1ccccc1` (stereo not drawn) here?
**A.** 33.3% (active)

**Q.** Which activation does the source give for `COc1ccc(Cl)cc1NC(=O)COC(=O)c1ccc(Br)o1` here?
**A.** 78.5% (active)

**Q.** With `COc1ccc2[nH]c(=O)c(CN(CC3CCCO3)C(=O)Nc3ccccc3)cc2c1` (stereo not drawn) as the molecule, how does the activation read?
**A.** -0.239% (inactive)

**Q.** With `Cc1cc(C)c(C#N)c(SCC(=O)NN2CC(=O)N(c3ccccc3F)CC2=O)n1` as the molecule, how does the activation read?
**A.** 2.85% (inactive)

**Q.** For `CCOC(=O)C1(CCOc2ccccc2)CCN(Cc2ccc(C#CCCO)cc2)CC1`, which activation is on record?
**A.** inactive

**Q.** With `Cc1cccc(-n2c(SCC(=O)Nc3cccc(S(=O)(=O)NC4=NCCCCC4)c3)nc3ccccc3c2=O)c1C` as the molecule, how does the activation read?
**A.** -0.796% (inactive)

**Q.** With `COc1ccc2[nH]c(=O)c(CNc3ccc(C)c(C)c3)cc2c1` as the molecule, how does the activation read?
**A.** 16.7% (active)

**Q.** For `O=C(COc1coc(CN2CCN(c3ccccc3F)CC2)cc1=O)N1CCc2ccccc21`, which activation is on record?
**A.** -0.376% (inactive)

**Q.** For `CCOc1ccccc1NC(=O)CCc1nnc2ccc(NCc3ccco3)nn12`, which activation is on record?
**A.** -0.0905% (inactive)

**Q.** With `CN(C)c1ccc(CNC2C3CC4CC(C3)CC2C4)cc1` (stereo not drawn) as the molecule, how does the activation read?
**A.** -0.358% (inactive)

**Q.** With `C=CCC(C(=O)c1ccccc1)[N+](C)(C)CC=C` (stereo not drawn) as the molecule, how does the activation read?
**A.** inactive

**Q.** For `CC(=O)OC(C)C[N+](C)(C)C` (stereo not drawn), which activation is on record?
**A.** 22.9% (active)

**Q.** With `CCN(CC(=O)Nc1ccccc1C(F)(F)F)C(=O)CSCc1c(C)noc1C` as the molecule, how does the activation read?
**A.** inactive

**Q.** Which activation does the source give for `CC(C)(C)c1ccc(/C=C2\Oc3c(ccc(O)c3CN3CCN(CCO)CC3)C2=O)cc1` here?
**A.** -0.166% (inactive)

**Q.** Which activation does the source give for `COc1ccc(C(C)C)cc1-c1ccc2nncn2c1` here?
**A.** -1.12% (inactive)

**Q.** Which activation does the source give for `CCN(CC)c1nc(-c2ccccc2)cc(C(F)(F)F)c1C#N` here?
**A.** 17.9% (active)

**Q.** With `OC[C@@H]1CN(Cc2cccs2)C[C@H](n2cnc3c(Nc4ccccc4)ncnc32)O1` as the molecule, how does the activation read?
**A.** -0.66% (inactive)

**Q.** Which activation does the source give for `O=C(Nc1ccc2ccccc2c1)Nc1ccc2snnc2c1` here?
**A.** inactive
